{
  "source": "PubChem BioAssay (NCATS)",
  "note": "Inconclusive results are not listed. A number with no mark means an inactive call. Calls of active or inactive are those of the source. Calls come from the whole dose curve; as a rule, active = well fitted inhibition curve with a large enough effect; inconclusive = small, poorly fitted or top-dose-only effect; inactive = flat fitted curve, though single readings scatter. Potency is the fitted concentration of half-maximal effect.",
  "data": [
    {"test_system": "CP238", "assay": "qHTS profiling for inhibitors of Plasmodium falciparum proliferation (AID 504749); note: nearly all actives have a fitted effect of over 60% in size;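 for activity, negative = inhibition: 0% = DMSO vehicle and full inhibition = artemisinin control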", "details": "P. falciparum in erythrocytes, SYBR Green DNA, 72 h; series mostly up to 28.7 µM; activity, negative = inhibition: at the top concentration", "how_it_was_run": "(§1)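 Readout was DNA-dye fluorescence from lysed cultures, ex 485/em 535 nm. Parasitized red cells had grown 72 h with compound; data scaled between 0.29 uM artemisinin and DMSO wells and corrected using vehicle-only plates.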", "values": [
      {"smiles": "COc1ccc(-c2ccc3cc(C(=O)O)ccc3c2)cc1C12CC3CC(CC(C3)C1)C2", "activity, negative = inhibition": "4.27%"},
      {"smiles": "O=NN(CCCl)C(=O)NC1CCCCC1", "activity, negative = inhibition": "5.15%"},
      {"smiles": "CC[C@H](C)C(=O)O[C@H]1C[C@@H](C)C=C2C=C[C@H](C)[C@H](CC[C@@H]3C[C@@H](O)CC(=O)O3)[C@H]21", "activity, negative = inhibition": "2.19%"},
      {"smiles": "Cc1cccc(Nc2ccncc2S(=O)(=O)NC(=O)NC(C)C)c1", "activity, negative = inhibition": "2.21% [at 12.8 µM]"},
      {"smiles": "CN1CCN(c2c(F)cc3c(=O)c(C(=O)O)cn(CCF)c3c2F)CC1", "activity, negative = inhibition": "9.35%"},
      {"smiles": "CCOC(=O)[C@H](CCc1ccccc1)N[C@H]1CS[C@H](c2cccs2)CN(CC(=O)O)C1=O", "activity, negative = inhibition": "-19.8%"},
      {"smiles": "N=C(N)c1ccc(OCCCCCOc2ccc(C(=N)N)cc2)cc1", "Potency": "2240 nM (active)"}
    ]},
    {"test_system": "CP247", "assay": "qHTS profiling for inhibitors of Plasmodium falciparum proliferation (AID 504749); note: nearly all actives have a fitted effect of over 60% in size;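 for activity, negative = inhibition: 0% = DMSO vehicle and full inhibition = artemisinin control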", "details": "P. falciparum in erythrocytes, SYBR Green DNA, 72 h; series mostly up to 28.7 µM; activity, negative = inhibition: at the top concentration", "how_it_was_run": "as §1", "values": [
      {"smiles": "NC(=O)N1c2ccccc2CC(=O)c2ccccc21", "activity, negative = inhibition": "7.74%"},
      {"smiles": "CNS(=O)(=O)Cc1ccc2[nH]cc(CCN(C)C)c2c1", "activity, negative = inhibition": "3.64%"},
      {"smiles": "CCCc1cc(C(N)=S)ccn1", "activity, negative = inhibition": "4.09%"},
      {"smiles": "CCCN[C@H]1CCc2nc(N)sc2C1", "activity, negative = inhibition": "5.72%"},
      {"smiles": "COc1ccc(C(=O)CC(=O)c2ccc(C(C)(C)C)cc2)cc1", "activity, negative = inhibition": "6.56%"},
      {"smiles": "CC(C)Cn1cnc2c(N)nc3ccccc3c21", "activity, negative = inhibition": "0.211%"},
      {"smiles": "Nc1nc(N)nc(-c2cc(Cl)ccc2Cl)n1", "activity, negative = inhibition": "-2.92%"},
      {"smiles": "OC(Cn1cncn1)(Cn1cncn1)c1ccc(F)cc1F", "activity, negative = inhibition": "5.52%"},
      {"smiles": "CC(C)OC(=O)C(C(=O)OC(C)C)=C1SC=CS1", "activity, negative = inhibition": "5.64%"},
      {"smiles": "NCCCC(O)(P(=O)(O)O)P(=O)(O)O", "activity, negative = inhibition": "2.17%"},
      {"smiles": "Nc1ccc(S(=O)(=O)Nc2ccccn2)cc1", "activity, negative = inhibition": "5.12% [at 12.8 µM]"},
      {"smiles": "Cc1noc(NS(=O)(=O)c2ccc(N)cc2)c1C", "activity, negative = inhibition": "8.04%"},
      {"smiles": "O=c1cc(O)c(Cl)c[nH]1", "activity, negative = inhibition": "4.64%"},
      {"smiles": "Cn1nnc2c(C(N)=O)ncn2c1=O", "activity, negative = inhibition": "-1.38%"},
      {"smiles": "C#CCN[C@@H]1CCc2ccccc21", "activity, negative = inhibition": "26.9%"},
      {"smiles": "COc1cc(NCc2ccc3nc(N)nc(N)c3c2C)cc(OC)c1OC", "Potency": "447 nM (active)"},
      {"smiles": "N[C@@H](C(=O)N[C@@H]1C(=O)N2C(C(=O)O)=C(Cl)CS[C@H]12)c1ccccc1", "activity, negative = inhibition": "6.79%"},
      {"smiles": "CN(C)CCc1c[nH]c2ccc(CS(=O)(=O)N3CCCC3)cc12", "activity, negative = inhibition": "-4.35%"},
      {"smiles": "C[C@]12C=CC(=O)C=C1CC[C@@H]1[C@@H]2C(=O)C[C@@]2(C)[C@H]1CC[C@]2(O)C(=O)CO", "activity, negative = inhibition": "7%"},
      {"smiles": "Nc1[nH]c(=O)ncc1F", "activity, negative = inhibition": "5.08% [at 12.8 µM]"},
      {"smiles": "COc1ccc(-c2ccc3cc(C(=O)O)ccc3c2)cc1C12CC3CC(CC(C3)C1)C2", "activity, negative = inhibition": "3.27%"},
      {"smiles": "O=NN(CCCl)C(=O)NC1CCCCC1", "activity, negative = inhibition": "4.38%"},
      {"smiles": "CC[C@H](C)C(=O)O[C@H]1C[C@@H](C)C=C2C=C[C@H](C)[C@H](CC[C@@H]3C[C@@H](O)CC(=O)O3)[C@H]21", "activity, negative = inhibition": "-5.22%"},
      {"smiles": "Cc1cccc(Nc2ccncc2S(=O)(=O)NC(=O)NC(C)C)c1", "activity, negative = inhibition": "3.55% [at 12.8 µM]"},
      {"smiles": "CN1CCN(c2c(F)cc3c(=O)c(C(=O)O)cn(CCF)c3c2F)CC1", "activity, negative = inhibition": "-8.98%"},
      {"smiles": "CCOC(=O)[C@H](CCc1ccccc1)N[C@H]1CS[C@H](c2cccs2)CN(CC(=O)O)C1=O", "activity, negative = inhibition": "-23.6%"},
      {"smiles": "N=C(N)c1ccc(OCCCCCOc2ccc(C(=N)N)cc2)cc1", "Potency": "1120 nM (active)"}
    ]},
    {"test_system": "CP250", "assay": "qHTS profiling for inhibitors of Plasmodium falciparum proliferation (AID 504749); note: nearly all actives have a fitted effect of over 60% in size;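 for activity, negative = inhibition: 0% = DMSO vehicle and full inhibition = artemisinin control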", "details": "P. falciparum in erythrocytes, SYBR Green DNA, 72 h; series mostly up to 28.7 µM; activity, negative = inhibition: at the top concentration", "how_it_was_run": "as §1", "values": [
      {"smiles": "NC(=O)N1c2ccccc2CC(=O)c2ccccc21", "activity, negative = inhibition": "-15.8%"},
      {"smiles": "CNS(=O)(=O)Cc1ccc2[nH]cc(CCN(C)C)c2c1", "activity, negative = inhibition": "-1.33%"},
      {"smiles": "CCCc1cc(C(N)=S)ccn1", "activity, negative = inhibition": "2.15%"},
      {"smiles": "CCCN[C@H]1CCc2nc(N)sc2C1", "activity, negative = inhibition": "-16%"},
      {"smiles": "COc1ccc(C(=O)CC(=O)c2ccc(C(C)(C)C)cc2)cc1", "activity, negative = inhibition": "-0.919%"},
      {"smiles": "CC(C)Cn1cnc2c(N)nc3ccccc3c21", "activity, negative = inhibition": "-7.85%"},
      {"smiles": "Nc1nc(N)nc(-c2cc(Cl)ccc2Cl)n1", "activity, negative = inhibition": "-22.9%"},
      {"smiles": "OC(Cn1cncn1)(Cn1cncn1)c1ccc(F)cc1F", "activity, negative = inhibition": "6.31%"},
      {"smiles": "CC(C)OC(=O)C(C(=O)OC(C)C)=C1SC=CS1", "activity, negative = inhibition": "4.12%"},
      {"smiles": "NCCCC(O)(P(=O)(O)O)P(=O)(O)O", "activity, negative = inhibition": "8.41%"},
      {"smiles": "Nc1ccc(S(=O)(=O)Nc2ccccn2)cc1", "activity, negative = inhibition": "-27.2% [at 12.8 µM]"},
      {"smiles": "Cc1noc(NS(=O)(=O)c2ccc(N)cc2)c1C", "activity, negative = inhibition": "-10.5%"},
      {"smiles": "O=c1cc(O)c(Cl)c[nH]1", "activity, negative = inhibition": "5.95%"},
      {"smiles": "Cn1nnc2c(C(N)=O)ncn2c1=O", "activity, negative = inhibition": "3.51%"},
      {"smiles": "CNC1CCCN(c2c(F)cc3c(=O)c(C(=O)O)cn(C4CC4)c3c2OC)C1", "note": "(configuration not stated)", "activity, negative = inhibition": "-19.5%"},
      {"smiles": "C#CCN[C@@H]1CCc2ccccc21", "activity, negative = inhibition": "-2.68%"},
      {"smiles": "COc1cc(NCc2ccc3nc(N)nc(N)c3c2C)cc(OC)c1OC", "Potency": "794 nM (active)"},
      {"smiles": "N[C@@H](C(=O)N[C@@H]1C(=O)N2C(C(=O)O)=C(Cl)CS[C@H]12)c1ccccc1", "activity, negative = inhibition": "9.35%"},
      {"smiles": "CN(C)CCc1c[nH]c2ccc(CS(=O)(=O)N3CCCC3)cc12", "activity, negative = inhibition": "-8.37%"},
      {"smiles": "C[C@]12C=CC(=O)C=C1CC[C@@H]1[C@@H]2C(=O)C[C@@]2(C)[C@H]1CC[C@]2(O)C(=O)CO", "activity, negative = inhibition": "10.9%"},
      {"smiles": "Nc1[nH]c(=O)ncc1F", "activity, negative = inhibition": "4.06% [at 12.8 µM]"},
      {"smiles": "COc1ccc(-c2ccc3cc(C(=O)O)ccc3c2)cc1C12CC3CC(CC(C3)C1)C2", "activity, negative = inhibition": "8.54%"},
      {"smiles": "O=NN(CCCl)C(=O)NC1CCCCC1", "activity, negative = inhibition": "-4.17%"},
      {"smiles": "CC[C@H](C)C(=O)O[C@H]1C[C@@H](C)C=C2C=C[C@H](C)[C@H](CC[C@@H]3C[C@@H](O)CC(=O)O3)[C@H]21", "activity, negative = inhibition": "2.31%"},
      {"smiles": "Cc1cccc(Nc2ccncc2S(=O)(=O)NC(=O)NC(C)C)c1", "activity, negative = inhibition": "1% [at 12.8 µM]"},
      {"smiles": "CN1CCN(c2c(F)cc3c(=O)c(C(=O)O)cn(CCF)c3c2F)CC1", "activity, negative = inhibition": "-2.88%"},
      {"smiles": "CCOC(=O)[C@H](CCc1ccccc1)N[C@H]1CS[C@H](c2cccs2)CN(CC(=O)O)C1=O", "activity, negative = inhibition": "-7.16%"},
      {"smiles": "N=C(N)c1ccc(OCCCCCOc2ccc(C(=N)N)cc2)cc1", "Potency": "2510 nM (active)"}
    ]}
  ]
}
